Here are results for 60 compounds from ChEMBL document CHEMBL3988442, “University of Dundee, Small-Polar-MMV Screening Library” (2021).

The campaign covered roughly 48,000 compounds. About 13,000 (27%) showed an effect of 50% or more. This is one part of the list.

The test concerns Wolbachia pipientis. Nature of the test: Anti-Wolbachia Cell-Based Screen. Format: functional. The arrangement: scale not given: in the data most compounds retested in dose-response had high values. As to conditions: 5 µM.
As to `Fc1cc(CNc2nncs2)ccc1Cl`, the “Percent Effect” value is -25.14%. The result for `O=C(NCC(F)(F)F)c1nnn(-c2ccccc2)c1C(F)(F)F` reads -4.958%; that for `CC(NC(N)=O)C(=O)NCc1ccc(Br)c(F)c1` (stereo not given), -7.533%; that for `Cc1nonc1CN(C)Cc1cnn(-c2ccc(Cl)cc2)c1`, 133.6%. Turning to `O=C(NC1CC1)N1CCCC2(CCNC2=O)C1` (stereo not given), the “Percent Effect” value is on record as -20.05%.

Consider `Cc1nc(NCCSc2ccccn2)c2c(C)noc2n1`, for which the “Percent Effect” value was 2.263%.

For `Cc1cnc(-c2nc(C3CCN(Cc4ccccc4Cl)CC3)no2)cn1`, the “Percent Effect” value is listed as 142.3%. The result for `CN(Cc1cn2c(n1)CN(Cc1nccs1)CC2)Cc1ccco1.O=C(O)C(F)(F)F.O=C(O)C(F)(F)F` reads -16.64%; that for `CCN1C(=O)CCCC12CCCN(C(=O)c1ccoc1)C2` (stereo not given), -0.6496%. As to `Cc1cccc(C(=O)N2CCn3c(CN4CCN(C)CC4)cnc3C2)n1`, the “Percent Effect” value is -13.05%. Turning to `Cc1nc(CN(C)S(=O)(=O)c2ccccc2C(F)(F)F)no1`, the “Percent Effect” value was 2.399%. As for `COCCN1CCCC(CN(C)c2nc3c(s2)c(C)nn3C)C1` (stereo not given), the “Percent Effect” value came out at -14.47%.

Take `O=C(c1ccccn1)N1CCc2nc(-c3cnccn3)nc(O)c2C1`: the “Percent Effect” value was found to be -8.53%. As for `Cc1nc(C)c2c(n1)CCN(C(=O)C1(C#N)CC1)CC2`, the “Percent Effect” value is listed as -4.604%. Regarding `Cc1ccc2c(c1)C1(CCN(C(N)=O)CC1)CN2C(=O)N(C)C`, the “Percent Effect” value was 10.3%.

As for `COC(=O)c1cccc(S(=O)(=O)NC(=O)c2cccc(OC)c2OC)c1`, the “Percent Effect” value is listed as 4.901%. Regarding `O=c1[nH]nc2c(N3CCCCCC3)nccn12`, the “Percent Effect” value is 114.9%. Regarding `CCc1n[nH]c(C2CN(C(=O)c3ccnc(N(C)C)c3)CCO2)n1` (stereo not given), the “Percent Effect” value was found to be 149.1%. For the compound `CN(Cc1cc(C2CC2)on1)C(=O)CN1C(=O)OC(C)(C)C1=O`, the “Percent Effect” value is given as -4.246%.

As to `Cn1cc(CN2CCC(c3cc(CCO)[nH]n3)C2)cn1` (stereo not given), the “Percent Effect” value was 135.9%.

`CC(C)(C)n1cc(C#N)cc1NC(=O)CCNC(=O)c1ccco1`: the “Percent Effect” value was -15.76%. Consider `CC(NCC1CCN(CCO)CC1)c1ccc(C(F)(F)F)cc1` (stereo not given), for which the “Percent Effect” value is 4.315%.

Consider `Cc1nnc(SCc2ccccn2)s1`, for which the “Percent Effect” value is 113.6%. `CC(C)N1CCc2ncn(C)c2C1C(=O)N1CCOCC1.O=C(O)C(F)(F)F` (stereo not given): the “Percent Effect” value was -11.58%. On to `CN(C)Cc1n[nH]c2c1CCN(Cc1cccs1)C2.O=C(O)C(F)(F)F.O=C(O)C(F)(F)F`, for which the “Percent Effect” value was -7.744%. With `CC(NC(=O)CCN1CCOC1=O)(c1ccccc1)c1ccccc1`, the “Percent Effect” value is recorded as 8.215%. For the compound `Cn1cc(CC2CCN(C(=O)NCc3csc(C4CC4)n3)C2)cn1` (stereo not given), the “Percent Effect” value worked out at 102.9%.

On to `Cc1noc([C@H]2C[C@@H]3CCN(c4nnc(C)s4)C[C@H]3O2)n1.O=C(O)C(F)(F)F`, for which the “Percent Effect” value is recorded as 107.3%. The figure for `O=C(NCCCN1CCC(OC2CCCCC2)CC1)C1CCCC1` is -7.761%; for `Cc1nc(CN2CCc3ncnc(-c4ccncc4)c3CC2)cs1.O=C(O)C(F)(F)F.O=C(O)C(F)(F)F` it is -2.21%; for `Cc1c(CNCCCOc2cccnc2)c2ccccc2n1CC(N)=O` it is -2.741%. Turning to `Cc1ccc2c(n1)N(Cc1cccnc1)CCN(C(=O)C1CC=CC1)C2`, the “Percent Effect” value is 112.8%. On to `COCC(O)CN1CCC(=O)N(CC2CC2)Cc2ccccc21` (stereo not given), for which the “Percent Effect” value is given as 108.3%. As to `COc1ccc(C)cc1C(=O)N1CCCC(n2cncn2)C1` (stereo not given), the “Percent Effect” value amounted to 125.6%. Regarding `Nc1nccnc1CC1CCCN(Cc2ccnc3ccccc23)C1` (stereo not given), the “Percent Effect” value was 254.5%. Consider `Cc1cnn(CCCN2C(=O)CCc3ccccc32)c1`, for which the “Percent Effect” value was 16.17%. The figure for `CC(C)n1cc(CN2CCCN(C(=O)c3cccnc3O)CC2)cn1` is -1.686%; for `COc1ccc(C2(c3nc(-c4cccnc4)no3)CCOCC2)cc1` it is -4.756%; for `OC1(CNC2CCN(c3ccccn3)CC2)CCc2ccccc21` (stereo not given) it is 6.779%. The result for `N#Cc1cccc(NC(=O)N[C@H](CO)c2ccccc2)c1` reads -16.24%; that for `O=C(c1ccc[nH]1)N1CC2(CCN(c3nccs3)C2)C1`, -14.28%; that for `CN(C)CCN1CC[C@H]2[C@@H]1CCN2Cc1ccc2c(c1)OCO2`, -11.21%.

On to `CN(C)C[C@H]1C[C@H](CO)CN(C(=O)c2cc(S(N)(=O)=O)ccc2F)C1`, for which the “Percent Effect” value is on record as -6.33%. Consider `CC(C)c1noc(C2CCCN2S(=O)(=O)N2CCCCCC2)n1` (stereo not given), for which the “Percent Effect” value is 33.89%.

`COc1cc(C(=O)N2CCCC2CC(=O)c2cnn(C)c2)ccc1F` (stereo not given): the “Percent Effect” value is given as -15.51%. `COc1cc(CNC2CCN(c3ccccc3)C2)cc(OC)c1OC` (stereo not given): the “Percent Effect” value was 0.4794%. With `CC(C)c1cc(N2CCC(NS(C)(=O)=O)C2)nc(C(C)C)n1` (stereo not given), the “Percent Effect” value was 107.7%. For the compound `CCNC(=O)C1CCN(c2cc(-c3ccccc3F)nc3ccnn23)C1` (stereo not given), the “Percent Effect” value was determined as -1.287%. The figure for `COC(=O)c1ccc(NCc2csc(C)n2)cc1Cl` is 105.1%; for `CC(C)c1nc(C2CCCN(C(=O)CCCn3cccn3)C2)no1` (stereo not given) it is 95.04%. Regarding `CC(C)c1nc(NC(=O)CCCn2cccc2)n(C)n1`, the “Percent Effect” value is reported as -8.102%. `CC(=O)N1CCC(C(=O)Nc2nc(C3CC3)cs2)CC1`: the “Percent Effect” value is 19.21%.

On to `O=C(NCCCn1cncn1)NCC(c1ccco1)N1CCCCC1` (stereo not given), for which the “Percent Effect” value was 9.107%. The result for `CC(C)c1noc(CCNC(=O)C2COc3ccccc3C2)n1` (stereo not given) reads -14.38%. The figure for `O=C(c1cccc(OC2CCCC2)c1)N1CCCC(n2cncn2)C1` (stereo not given) is -3.661%; for `O=C(NCC1CC1)C1CN(Cc2cccs2)Cc2ccnn2C1` (stereo not given) it is 124.8%; for `CN1CCc2c(sc3c2C(=O)NC(/C=C/c2ccccc2)N3)C1` (stereo not given) it is 102.8%.

For `O=C(NCCc1csc(N2CCCC2)n1)N(C1CCCC1)C1CC1`, the “Percent Effect” value is on record as -4.119%.

`CCOc1ccccc1CSCCn1nc2ccccn2c1=O`: the “Percent Effect” value is reported as -0.2652%. For `Cc1nc2ccc(C(=O)N3CCC(COc4ccccn4)CC3)cc2[nH]1`, the “Percent Effect” value amounted to 160.4%.
